What is called AC50 is the concentration giving half of the maximal activity seen.

Assay [1] in a line: ATG_DR4_LXR_CIS: Attagene CIS-FACTORIAL HepG2 Assay for human Liver X Receptor (LXR), DR4 submotif (AID 2282929). To be noted: HepG2 Attagene DR4 cis-reporter, mRNA transcription; actives raise or lower the signal. Put shortly: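 HepG2 cells were transiently transfected with multiple cis-regulated reporter units and dosed for 24 hours. The DR4 reporter mRNA was quantified by RT-PCR, 6-FAM labelling and capillary electrophoresis. Bidirectional fits used DMSO as baseline.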

For assay [2], the target named is Aryl hydrocarbon receptor (Homo sapiens) (UniProt P35869). The assay can be described thus: ATG_Ahr_CIS: Attagene CIS-FACTORIAL HepG2 Assay for human Aryl Hydrocarbon Receptor (Ahr) (AID 2282930). The note with it: HepG2 AhR cis-factorial reporter transcription; actives raise or lower the signal. Put shortly: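 Transient MRTU transfection of HepG2 → 24 h compound exposure → total RNA, oligo(dT) RT → PCR, 6-FAM extension, HpaI cut → CE fluorescence. DMSO = baseline; bidirectional curve fit.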
Aryl hydrocarbon receptor (Homo sapiens), sequence (P35869 whole entry, looked up): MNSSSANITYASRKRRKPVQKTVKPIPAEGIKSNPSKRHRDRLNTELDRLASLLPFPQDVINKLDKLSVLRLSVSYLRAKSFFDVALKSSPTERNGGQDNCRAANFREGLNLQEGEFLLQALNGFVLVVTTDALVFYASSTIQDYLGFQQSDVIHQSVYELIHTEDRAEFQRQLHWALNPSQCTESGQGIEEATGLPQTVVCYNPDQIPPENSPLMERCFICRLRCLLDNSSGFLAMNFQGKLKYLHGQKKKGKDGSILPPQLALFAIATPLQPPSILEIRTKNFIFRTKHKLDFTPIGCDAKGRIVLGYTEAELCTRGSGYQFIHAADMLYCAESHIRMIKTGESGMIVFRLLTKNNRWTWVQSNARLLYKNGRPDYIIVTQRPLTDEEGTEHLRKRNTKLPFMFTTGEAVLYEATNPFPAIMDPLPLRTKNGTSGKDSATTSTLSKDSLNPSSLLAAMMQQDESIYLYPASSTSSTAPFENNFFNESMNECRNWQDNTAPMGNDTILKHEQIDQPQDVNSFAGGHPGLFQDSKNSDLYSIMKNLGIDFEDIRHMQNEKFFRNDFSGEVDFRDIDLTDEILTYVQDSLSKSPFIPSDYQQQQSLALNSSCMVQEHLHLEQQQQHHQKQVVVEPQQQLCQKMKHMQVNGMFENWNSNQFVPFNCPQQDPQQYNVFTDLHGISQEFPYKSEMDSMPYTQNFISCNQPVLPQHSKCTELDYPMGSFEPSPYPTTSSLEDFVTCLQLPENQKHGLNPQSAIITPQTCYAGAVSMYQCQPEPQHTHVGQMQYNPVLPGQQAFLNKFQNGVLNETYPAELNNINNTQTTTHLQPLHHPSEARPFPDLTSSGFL

The nature of assay [3]: ATG_AP_1_CIS: Attagene CIS-FACTORIAL HepG2 Assay for human Activator Protein 1 (AP-1) (AID 2282931). To be noted: HepG2 Attagene cis-factorial AP-1 reporter mRNA; actives raise or lower the signal. Put shortly: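 HepG2 cells transiently transfected with cis-element-driven reporter transcription units, dosed for 24 hours. Reporter mRNA measured by RT-PCR, 6-FAM labelling, HpaI digestion and capillary electrophoresis. Bidirectional fitting against DMSO baseline.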

The nature of assay [4]: ATG_AP_2_CIS: Attagene CIS-FACTORIAL HepG2 Assay for human Activator Protein 2 (AP-2) (AID 2282932). To be noted: HepG2 AP-2 cis-reporter, Attagene transcription factor profiling; actives raise or lower the signal. Put shortly: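 Endogenous transcription factor activity is reported through transfected multiplex reporter constructs in HepG2, after 24 h of compound exposure. Transcripts were quantified by RT-PCR and capillary electrophoresis of fluorescent fragments. Bidirectional fit against DMSO.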

The nature of assay [5]: ATG_BRE_CIS: Attagene CIS-FACTORIAL HepG2 Assay for human Bone Morphogenetic Protein (BMP) Response Element (BRE) (AID 2282933). The note with it: HepG2 BMP response element reporter, Attagene transcription factor profiling; actives raise or lower the signal. Put shortly: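 A HepG2 multiplex reporter system measured inducible reporter mRNA 24 h post-dosing. Detection: RT-PCR, 6-FAM primer extension, HpaI digestion, capillary electrophoresis. Activity fitted bidirectionally relative to DMSO.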

The target in assay [6] is Retinoic acid receptor alpha (Homo sapiens) (UniProt P10276). The assay can be described thus: ATG_DR5_RAR_CIS: Attagene CIS-FACTORIAL HepG2 Assay for human Retinoic Acid Receptor Alpha (RARE), DR5 submotif (AID 2282934).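 On AC50: reporter responds to endogenous RAR alpha beta and gamma in HepG2 not RARA alone.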 To be noted: HepG2 Attagene cis-factorial RARE DR5 reporter, mRNA; actives raise or lower the signal. In outline: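 Transient MRTU transfection of HepG2; 24 h compound treatment; TriZol RNA, oligo(dT) RT, PCR, FAM labelling, capillary electrophoresis. Bidirectional fit vs DMSO. Endogenous TF activity at DR5 RARE.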
Retinoic acid receptor alpha (Homo sapiens), sequence (P10276 whole entry, looked up): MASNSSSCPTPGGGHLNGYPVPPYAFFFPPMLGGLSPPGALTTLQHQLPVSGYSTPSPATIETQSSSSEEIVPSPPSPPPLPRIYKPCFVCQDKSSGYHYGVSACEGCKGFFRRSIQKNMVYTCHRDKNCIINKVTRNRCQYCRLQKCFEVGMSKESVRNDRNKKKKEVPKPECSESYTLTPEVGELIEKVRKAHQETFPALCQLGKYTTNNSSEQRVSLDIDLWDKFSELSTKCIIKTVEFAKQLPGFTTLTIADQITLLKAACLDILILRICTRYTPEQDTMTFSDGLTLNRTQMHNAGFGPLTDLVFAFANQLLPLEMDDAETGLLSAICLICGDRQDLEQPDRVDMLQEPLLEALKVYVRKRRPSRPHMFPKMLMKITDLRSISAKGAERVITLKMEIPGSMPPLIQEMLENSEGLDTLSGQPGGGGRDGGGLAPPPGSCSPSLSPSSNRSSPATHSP

Assay [7] addresses Transcription factor E2F1 (Homo sapiens) (UniProt Q01094). The assay can be described thus: ATG_E2F_CIS: Attagene CIS-FACTORIAL HepG2 Assay for human E2F Transcription Factor 1 (AID 2282935). To be noted: HepG2 Attagene cis-reporter, E2F reporter RNA transcripts; actives raise or lower the signal. In outline:
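Gain or loss of reporter transcript, fitted against DMSO, reflects E2F1-driven transcription. Transiently transfected HepG2 dosed 24 h before RNA isolation. Quantified by fluorescent RT-PCR products separated by capillary electrophoresis.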

Assay [8] in a line: ATG_E_Box_CIS: Attagene CIS-FACTORIAL HepG2 Assay for human Enhancer Box (E-box) (AID 2282936). The note with it: HepG2 E-box cis-reporter transcription, actives raise or lower the signal. Put shortly: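 E-box-driven reporter transcripts measured in transiently transfected HepG2 after 24 h exposure: RNA reverse-transcribed, PCR-amplified, fluorescently labelled, digested and resolved by capillary electrophoresis. Gain or loss relative to DMSO.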

Assay [9] can be described thus: ATG_M_61_CIS: Attagene CIS-FACTORIAL HepG2 Assay for M61 Transcription Factor (Internal Marker) (AID 2282937). The note with it: HepG2 Attagene CIS-FACTORIAL M61 internal marker reporter; actives raise or lower the signal. Put shortly:
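HepG2 cells transiently transfected with multiplexed cis-promoter reporter units reporting endogenous transcription factor activity, measured 24 h after dosing. Reporter mRNA quantified by RT-PCR and capillary electrophoresis; bidirectional fit against DMSO baseline.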

Assay [10] in a line: ATG_EGR_CIS: Attagene CIS-FACTORIAL HepG2 Assay for human Early Growth Response 1 (EGR1) (AID 2282938). The note with it: HepG2 Attagene CIS-FACTORIAL EGR reporter mRNA; actives raise or lower the signal. In outline:
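HepG2 cells transiently transfected with cis-element-driven multiplexed reporter units, dosed for 24 h. EGR1-element reporter mRNA quantified by RT-PCR, 6-FAM labelling, HpaI digestion and capillary electrophoresis; bidirectional fit versus DMSO.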

Assay [11] in a line: ATG_M_19_CIS: Attagene CIS-FACTORIAL HepG2 Assay for M19 Transcription Factor (Internal Marker) (AID 2282939). The note with it: HepG2 Attagene CIS-FACTORIAL M19 internal marker reporter; actives raise or lower the signal. In outline:
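Chemical-treated HepG2 (24 h) with MRTU constructs; reporter transcripts detected by fluorescent RT-PCR fragment analysis on capillary electrophoresis. Internal background marker, DMSO as baseline.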

The nature of assay [12]: ATG_ERE_CIS: Attagene CIS-FACTORIAL HepG2 Assay for Estrogen Response Element (ERE) (AID 2282940). To be noted: HepG2 ERE cis-reporter, Attagene RNA transcript; actives raise or lower the signal. Put shortly:
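Human liver cells (HepG2) bearing transiently transfected, promoter-regulated reporter units were exposed 24 h. Reporter mRNA induction was detected by capillary electrophoresis of labelled RT-PCR products and fitted bidirectionally to DMSO.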

Assay [13] can be described thus: ATG_Ets_CIS: Attagene CIS-FACTORIAL HepG2 Assay for human Erythroblast Transformation Specific (ETS) (AID 2282941). To be noted: HepG2 ETS cis-reporter transcription, actives raise or lower the signal. Put shortly: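 RT-PCR/capillary electrophoresis fluorescence read-out of reporter mRNA; HepG2 transient multi-reporter transfection; 24 h compound exposure; gain or loss of signal fitted bidirectionally relative to DMSO.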

Assay [14] concerns the target Hepatocyte nuclear factor 3-beta (Homo sapiens) (UniProt Q9Y261). Kind of assay: ATG_FoxA2_CIS: Attagene CIS-FACTORIAL HepG2 Assay for human Forkhead box A2 (FOXA2) (AID 2282942). The note with it: HepG2 cis-reporter transcription factor activity, 24 h; actives raise or lower the signal. In outline: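 HepG2 transiently transfected with a multiplexed cis-promoter reporter library read endogenous FOXA2 activity. After 24 h compound exposure, reporter mRNA was quantified by RT-PCR, HpaI digestion and capillary electrophoresis. Bidirectional fit against DMSO.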

Assay [15] in a line: ATG_FoxO_CIS: Attagene CIS-FACTORIAL HepG2 Assay for human Forkhead box O (FoxO) (AID 2282943). The note with it: HepG2 Attagene cis-reporter, FoxO element, mRNA; actives raise or lower the signal. In outline: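 HepG2, transient MRTU transfection (cis element, endogenous TFs). Dose 24 h. TriZol RNA → oligo(dT) RT → PCR → 6-FAM primer extension → HpaI cut → CE. Gain/loss vs DMSO.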

The nature of assay [16]: ATG_GATA_CIS: Attagene CIS-FACTORIAL HepG2 Assay for human GATA Binding Protein (AID 2282944). To be noted: HepG2 GATA cis-element reporter, Attagene multiplex mRNA; actives raise or lower the signal. Put shortly: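 Transfected cis-reporter HepG2 cells were treated with chemicals for 24 hours. Total RNA was then converted to cDNA, amplified with reporter-specific primers and analysed by fluorescent capillary electrophoresis, using DMSO-treated wells as baseline.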

The nature of assay [17]: ATG_GLI_CIS: Attagene CIS-FACTORIAL HepG2 Assay for human Zinc Finger Protein GLI1 (AID 2282945). To be noted: HepG2, Attagene cis-factorial reporter mRNA, GLI element; actives raise or lower the signal. Put shortly:
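Bidirectional curve fits relative to DMSO, using reporter mRNA levels from RT-PCR plus capillary electrophoresis. Cells were HepG2 transiently carrying cis-regulated reporter constructs, harvested 24 h after dosing.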

Assay [18] can be described thus: ATG_GRE_CIS: Attagene CIS-FACTORIAL HepG2 Assay for human Glucocorticoid Response Elements (GRE) (AID 2282947). To be noted: HepG2 GRE cis-reporter, Attagene multiplex mRNA; actives raise or lower the signal. In outline:
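Reporter transcripts read by RT-PCR with capillary electrophoresis fluorescence after a 24 h chemical exposure of HepG2 cells transiently transfected with multiple cis-element reporter units. Gain or loss fitted against DMSO.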

The nature of assay [19]: ATG_ISRE_CIS: Attagene CIS-FACTORIAL HepG2 Assay for human Interferon Regulatory Factor 1 (IRF1) binding to an Interferon-Stimulated Response Element (ISRE) (AID 2282948). To be noted: HepG2 ISRE cis-reporter (Attagene), mRNA transcription readout; actives raise or lower the signal. Put shortly: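 Read-out: fluorescent RT-PCR products resolved by capillary electrophoresis, reporting endogenous transcription factor activity via ISRE-driven reporter mRNA in transfected HepG2 cells dosed for 24 h; gain or loss fitted relative to DMSO.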

Assay [20] deals with Bile acid receptor (Homo sapiens) (UniProt Q96RI1). Kind of assay: ATG_IR1_CIS: Attagene CIS-FACTORIAL HepG2 Assay for human Nuclear Receptor Subfamily 1 Group H Member 4 (NR1H4), IR1 submotif (AID 2282946). To be noted: IR1 reporter transcription, actives raise or lower the signal. In outline:
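HepG2 cells transiently transfected with multiplexed cis-element reporter units read endogenous transcription factor activity. After 24 h compound exposure, reporter mRNA was quantified by RT-PCR, fluorescent labelling, HpaI digestion and capillary electrophoresis; bidirectional fitting versus DMSO baseline.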

Active and inactive are the calls of the source. How the source made its calls: active means hit-call score of the fitted dose curve at least 0.9, where 1 is the maximum; inactive means score below 0.9.

Bile acid receptor (Homo sapiens), sequence (Q96RI1 whole entry, looked up): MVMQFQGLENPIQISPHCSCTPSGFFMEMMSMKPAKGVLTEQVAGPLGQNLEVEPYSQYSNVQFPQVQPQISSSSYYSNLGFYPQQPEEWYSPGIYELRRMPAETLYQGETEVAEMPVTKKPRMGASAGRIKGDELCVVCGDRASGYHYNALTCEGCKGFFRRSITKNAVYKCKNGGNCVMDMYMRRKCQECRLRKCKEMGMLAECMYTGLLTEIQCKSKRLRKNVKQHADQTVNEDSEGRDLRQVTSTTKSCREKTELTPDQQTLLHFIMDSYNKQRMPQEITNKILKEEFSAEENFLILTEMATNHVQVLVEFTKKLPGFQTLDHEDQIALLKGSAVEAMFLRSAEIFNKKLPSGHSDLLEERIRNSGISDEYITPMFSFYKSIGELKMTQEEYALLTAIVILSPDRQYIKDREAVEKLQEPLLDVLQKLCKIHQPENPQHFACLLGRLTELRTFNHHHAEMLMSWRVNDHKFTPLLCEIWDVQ
Transcription factor E2F1 (Homo sapiens), sequence (Q01094 whole entry, looked up): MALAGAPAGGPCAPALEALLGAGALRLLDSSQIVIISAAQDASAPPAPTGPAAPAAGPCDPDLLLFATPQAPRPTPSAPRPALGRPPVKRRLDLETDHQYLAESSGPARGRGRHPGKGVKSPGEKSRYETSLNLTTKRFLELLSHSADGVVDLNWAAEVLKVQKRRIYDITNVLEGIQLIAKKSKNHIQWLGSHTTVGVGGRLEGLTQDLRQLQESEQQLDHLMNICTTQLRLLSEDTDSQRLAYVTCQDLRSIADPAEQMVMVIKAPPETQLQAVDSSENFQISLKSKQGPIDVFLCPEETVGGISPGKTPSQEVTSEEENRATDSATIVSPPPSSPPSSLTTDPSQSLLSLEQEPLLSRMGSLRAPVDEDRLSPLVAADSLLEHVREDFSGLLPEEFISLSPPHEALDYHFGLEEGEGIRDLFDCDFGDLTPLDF
Hepatocyte nuclear factor 3-beta (Homo sapiens), sequence (Q9Y261 whole entry, looked up): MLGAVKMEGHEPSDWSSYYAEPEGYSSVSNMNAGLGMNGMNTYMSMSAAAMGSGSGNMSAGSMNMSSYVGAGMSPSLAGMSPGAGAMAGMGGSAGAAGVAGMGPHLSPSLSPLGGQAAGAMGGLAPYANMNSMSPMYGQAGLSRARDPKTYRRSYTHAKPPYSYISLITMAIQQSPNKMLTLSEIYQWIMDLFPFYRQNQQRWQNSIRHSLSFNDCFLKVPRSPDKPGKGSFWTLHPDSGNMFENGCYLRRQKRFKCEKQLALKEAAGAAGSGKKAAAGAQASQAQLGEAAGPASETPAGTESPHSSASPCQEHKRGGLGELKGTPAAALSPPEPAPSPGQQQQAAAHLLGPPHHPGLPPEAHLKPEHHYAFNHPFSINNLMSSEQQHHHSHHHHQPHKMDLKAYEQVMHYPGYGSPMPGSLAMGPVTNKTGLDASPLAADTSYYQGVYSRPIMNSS

`O=C(Cl)OCCOCCOC(=O)Cl`: the result in assay [1], in [2], in assay [3], in assay [4], in [5] and in assay [6] was inactive. In addition, the compound was classed as inactive in [7], in [8], in assay [9], in assay [10], in [11] and in assay [12]. Also, the result in assay [13], in assay [14], in [15], in assay [16], in [17] and in assay [18] was inactive. For the same compound, the call in assay [19] was inactive.

Consider `CCN(N=O)C(N)=O`, for which the result in assay [1], in [2], in assay [3], in assay [4], in [5] and in [6] was inactive. In addition, the compound was classed as inactive in assay [7], in assay [8], in [9], in assay [10], in [11] and in [12]. The outcome in assay [13], in [15], in assay [16], in assay [17], in assay [20] and in assay [19] was inactive.

For the compound `OC(Cc1ccccc1Cl)(Cn1cncn1)C1(Cl)CC1` (stereo not given), the result in [1], in assay [2], in assay [3], in assay [4], in [5] and in assay [6] was inactive. For the same compound, the result in [7], in assay [8], in [9], in assay [11], in assay [12] and in assay [13] was inactive. In addition, the result in assay [15], in assay [16], in assay [17], in assay [20] and in assay [19] was inactive. In addition, the AC50 in assay [10] is 47.6 µM (active).

In the case of `CC(C)(C#N)N=NC(C)(C)C#N`, the call in [1], in assay [2], in [3], in assay [4], in assay [5] and in [6] was inactive. The call in assay [7], in assay [8], in assay [9], in assay [10], in [11] and in [12] was inactive. Moreover, the call in assay [13], in [14], in assay [15], in [16], in assay [17] and in [18] was inactive. Moreover, the compound was classed as inactive in assay [19].

`NC(=O)c1ccc(N)nc1`: the compound was called inactive in assay [1], in assay [2], in assay [3], in assay [4], in assay [5] and in [6]. Besides, the outcome in assay [7], in assay [8], in assay [9], in assay [10], in assay [11] and in assay [12] was inactive. The result in assay [14], in [15], in assay [16], in [17], in [20] and in assay [19] was inactive. In assay [13], the AC50 was 100 µM (active).

On to `Cc1ccccc1OP(=O)(Oc1ccccc1)Oc1ccccc1`, for which the AC50 in assay [1] is 12.3 µM (active); in assay [3], 47.9 µM (active); in [5], 64.2 µM (active); in assay [6] it was 32 µM (active); in [7], 57.2 µM (active); in assay [12] it was 7.35 µM (active). Also, the AC50 in assay [20] is 23.7 µM (active); in assay [19], 7.35 µM (active). Besides, the outcome in assay [2], in assay [4], in [8], in [9], in assay [10] and in assay [11] was inactive. Further, the result in assay [13], in assay [14], in [15], in assay [16] and in assay [17] was inactive.

In the case of `CCOP(=S)(OCC)SCSc1cc(Cl)ccc1Cl`, the outcome in assay [1], in assay [2], in assay [3], in assay [4], in assay [5] and in assay [6] was inactive. For the same compound, the compound was called inactive in assay [7], in assay [8], in assay [9], in assay [10], in [11] and in assay [12]. Besides, the result in assay [13], in assay [14], in [15], in assay [16], in [17] and in [19] was inactive.

For the origin of these results see PubChem BioAssay (EPA / NIEHS).
